The panel holds about 83,000 compounds, 20% with a hit somewhere; the sample as a whole holds those more often.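 Interpretation: 100, growth as untreated; towards 0, rising growth inhibition; 0, no net growth; 0 to -100, cell death. Compounds scoring below 10 were considered active.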 Unmarked numbers belong to inactive results. The source made the active and inactive calls.
test system: SF-268 CNS; assay: NCI-60 one-dose screen, 48 h (100 = growth as untreated, 0 = no growth, -100 = all killed); conditions: 10 µM unless noted

Going from `COc1cc2c3c(c1)nc(C)n3CCC2` to `COc1cc(NCCN(CC(C)C)CC(C)C)c2ncc(C)cc2c1`, the growth falls from 107% to 71.1%.

Compared with `Cc1sc2c(c1C)c(=O)nc1c(-c3nc4ccccc4s3)n[nH]n12`, `CCOC(=O)C1=C(C)N=C2Sc3cc(OC(F)(F)F)ccc3N2[C@H]1c1ccccn1` is lower in growth: 96.1% for the first, 47.8% for the second.

Compared with `CCOC(=O)C1=C(C)NC(=O)NC1c1cc(=O)oc2ccc(C)cc12` (centres undefined), `COc1ccc(C2CC(=O)c3c(O)c(OC)c(OC)c(OC)c3O2)c(O)c1` (centres undefined) is lower in growth: 101% for the first, 44.4% for the second.

Going from `COc1ccc2nc3cc(Cl)ccc3c(Nc3ccc(N(C)C)cc3)c2c1` to `COc1ccc2c(CCCc3ccc(Cl)cc3Cl)c3[n+](cc2c1OC)CCc1cc2c(cc1-3)OCO2`, the growth falls from 94.5% to 12.9%.

First: C[C@@H](C[C@H](CCO)c1cc(C(F)(F)F)cc(C(F)(F)F)c1)c1ccc2ccccc2c1
Second: CC(N)C(Cc1ccccc1)c1ccc(Cl)cc1 (centres undefined)
The growth of the first is lower: 81.8% for the first, 92.2% for the second.

Compared with `N#Cc1c(NC(=O)c2cccs2)[n+]([O-])c2ccc(F)cc2[n+]1[O-]`, `Nc1c(C(=O)c2ccccc2)sc2nc(-c3cccs3)ccc12` is lower in growth: 101% for the first, 45.7% for the second.

Compared with `CC(CCCC(=O)O)c1ccoc1` (centres undefined), `CC(=O)C(C(C)=O)C(c1ccccc1)C(C(C)=O)C(C)=O` is higher in growth: 95.8% for the first, 108% for the second.

First: CC(C)(C)C(=O)OCOP(=O)(OCOC(=O)C(C)(C)C)C1CCCN(OC(=O)c2ccccc2)C1=O (centres undefined)
Second: C=CCCCC(=O)CCC(=O)OCC1O[C@@H](O[C@@H]2C(O)[C@@H](OC(C)=O)C(C)O[C@H]2O[C@H](CC=C)CCCCC)C(O)[C@@H](OC(=O)/C(C)=C/C)[C@@H]1OC(=O)/C=C/c1ccccc1 (some centres undefined)
The growth of the first is higher: 36% for the first, 29.2% for the second.

Going from `O=C(Cc1ccccc1)Nc1nnc(NC2CCN(c3nnc(NC(=O)Cc4ccccc4)s3)CC2)s1` to `C[N+](C)(CCOC(c1ccccc1)c1ccccc1)CC(=O)OCc1ccccc1`, the growth rises from 91.1% to 106%.

First: CCCCCCC1(/C=N/NC(N)=O)NC(=O)NC1=O (centres undefined)
Second: NN1C(=O)CSC1=S
The growth of the first is higher: 99.3% for the first, 95.9% for the second.

First: CC(N)C(Cc1ccc(Cl)cc1)c1ccc(Cl)cc1 (centres undefined)
Second: C=CCC(=O)N[C@H](/C=C/C(=O)O)Cc1ccc(-c2cc(Cl)cc(Cl)c2)cc1
The growth of the first is lower: 62.6% for the first, 98.7% for the second.

First: CC(C)[C@@H](C)/C=C/[C@@H](C)[C@H]1CCC2=C3C=CC4=CC(=O)CC[C@]4(C)[C@H]3CC[C@@]21C
Second: COC(=O)[C@]12CC[C@@H](C)[C@H](C)[C@@H]1C1=CC[C@@H]3[C@@]4(C)C(c5cnco5)=C[C@@](C)(CO)C4=CC[C@@]3(C)[C@]1(C)CC2
The growth of the first is higher: 98.9% for the first, 63% for the second.

Compared with `COc1ccc2c(CCC(c3ccccc3)c3ccccc3)c3[n+](cc2c1OC)CCc1cc2c(cc1-3)OCO2`, `COc1ccc2c(c1OC)C(=O)O[C@@H]2[C@H]1c2c(c(C#CC#Cc3ccc(F)c(F)c3)c3c(c2OC)OCO3)CCN1C` is higher in growth: 19.8% for the first, 95.9% for the second.

Compared with `O=C1CC(c2ccc3c(c2)OCO3)c2ncn(-c3ccc(Cl)cc3)c2N1` (centres undefined), `Cc1cccc(NC(=O)[C@@H]2c3ccccc3C(=O)N(c3ccc(Cl)cc3)[C@H]2c2ccc(Cl)cc2)n1` is higher in growth: 44.4% for the first, 62.8% for the second.

In the case of `COc1cc2c(cc1OCCCCCN1CCN(c3ncnc4ccccc34)CC1)N=CC1CCCN1C2=O` (centres undefined), the growth is reported as -0.231% (active).
For `COc1cc2c(cc1OCCCCN1CCN(CC(=O)Nc3ccc(Cl)cc3C(=O)c3ccccc3Cl)CC1)N=CC1CCCN1C2=O` (centres undefined), the growth was -75.5% (active).
With `COc1cc2c(cc1OCCCCCCN1CCN(c3ncnc4ccccc34)CC1)N=CC1CCCN1C2=O` (centres undefined) the growth was -2.27% (active).
In the case of `c1cc[n+](Cc2c3ccccc3cc3c2ccc2ccccc23)cc1`, the growth is reported as 7.4% (active).
`CC(C)[C@@H]1CC[C@]2(CO2)[C@@H]2C(=O)OCC(C(=O)O)=C[C@H]21` was tested, and the growth was 1.21% (active).
With `CCCCCCCC(=O)SCC/C=C/[C@@H]1CC(=O)NCc2nc(co2)C2=N[C@@](C)(CS2)C(=O)N[C@@H](C(C)C)C(=O)O1` the growth was 1.9% (active).
In the case of `COc1ccc2c(CCCCC(c3ccccc3)c3ccccc3)c3[n+](cc2c1OC)CCc1cc2c(cc1-3)OCO2`, the growth is reported as -60.7% (active).
With `C=C1C(=O)O[C@H]2[C@H]1CC/C(Cn1cc(-c3cc(C)c(C)cc3C)nn1)=C\CC[C@@]1(C)O[C@@H]21` the growth was -54.5% (active).
In the case of `C=C1C(=O)O[C@H]2[C@H]1CC/C(CNC(=O)c1cc3cc(OC)ccc3[nH]1)=C\CC[C@@]1(C)O[C@@H]21`, the growth is reported as -39.3% (active).
In the case of `Clc1nc(Cl)c2ncn(CC#CCn3cnc4c(Cl)nc(Cl)nc43)c2n1`, the growth is reported as -37.8% (active).
With `Nc1c2c(c(O)c3c1=C(CO)C=N3)=NCCS2` the growth was -47.9% (active).

From PubChem BioAssay (NCI)
